TEAD-YAP block: TEAD-YAP interaction inhibition, primary screen, TEAD-YAP interaction inhibitor project, luminescence, HEK-TIYL cells; TEAD-Gal4/YAP UAS-luciferase luminescence; inhibition, % at 9.12 µM; 1.4% of 640,000 active; in the data active = inhibition above about 32%;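 note: 0% = median of test compound wells and 100% = reference inhibitor wells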
MITF inh: MITF inhibitors, primary screen, biochemical, AlphaScreen, human; Microphthalmia-associated transcription factor (Homo sapiens), O75030; AlphaScreen MITF homodimerization, bead proximity signal; inhibition, % at 2.6 µM; 0.91% of 650,000 active; AID 1259374, 2018; in the data active = inhibition above about 50%;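 note: 0% = vehicle wells with protein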
FBW7 activator: FBW7 E3 ligase activators, primary screen, biochemical, AlphaScreen, human; normalized activity (activation), % at 26.1 µM; 0.13% of 650,000 active; AlphaScreen FBW7–phospho-cyclin E peptide binding, activator screen; F-box/WD repeat-containing protein 7 (Homo sapiens), Q969H0; in the data active = normalized activity above about 1.9%;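 note: purified mutant Fbw7 with reduced substrate affinity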
GPR151 ag: activators of human GPR151, primary screen, cell-based, PathHunter beta-arrestin, luminescence | PathHunter beta-arrestin GPR151 cells | activation, % at 11.2 µM | 1% of 650,000 active | AID 1508602, 2020; in the data active = activation above about 4.9%;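 note: 0% = median of compound wells and 100% = cells with positive control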
Target sequence (Q8TDV0 whole entry, looked up): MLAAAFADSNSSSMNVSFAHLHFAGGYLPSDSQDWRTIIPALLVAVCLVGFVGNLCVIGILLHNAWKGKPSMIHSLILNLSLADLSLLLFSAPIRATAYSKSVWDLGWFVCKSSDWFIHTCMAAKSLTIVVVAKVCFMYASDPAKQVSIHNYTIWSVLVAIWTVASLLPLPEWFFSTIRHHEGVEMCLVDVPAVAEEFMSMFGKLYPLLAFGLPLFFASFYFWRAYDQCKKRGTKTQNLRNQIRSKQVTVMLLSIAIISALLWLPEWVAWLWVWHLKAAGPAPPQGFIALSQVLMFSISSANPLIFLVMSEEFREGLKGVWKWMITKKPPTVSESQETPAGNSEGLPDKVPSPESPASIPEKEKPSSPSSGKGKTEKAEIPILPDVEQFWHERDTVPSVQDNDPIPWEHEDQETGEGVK
GPR151 confirm: GPR151 activators, triplicate retest, confirmation, cell-based, PathHunter beta-arrestin, luminescence; GPR151 PathHunter beta-arrestin cells, 90 min; % of EA-reagent control over plate median; shares compounds with GPR151 ag; 6,700 tested, under 10 active; activation, % at 11.2 µM;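 active = mean percent activation across replicates above the confirmation screen cutoff of 4.91%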
GPR119 ag: GPR119 activators in beta-arrestin cells, counter-screen for GPR151 activator project, cell-based, PathHunter beta-arrestin, luminescence, triplicate; activation, % at 11.2 µM; shares compounds with GPR151 ag; 0.3% of 6,700 active; AID 1508611, 2020; 90 min; 0 = compound-well median, 100 = enzyme-acceptor control;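 active = mean percent activation in the counterscreen above 29.09%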;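 note: counterscreen on off-target GPR119 to flag nonselective hits from the GPR151 activator screen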
* hit, by the source's call; nt = no result shown. Sampled rows, rich in hits. Any-hit rate of the full collection: about 3.5%.

SMILES	TEAD-YAP block	MITF inh	FBW7 activator	GPR151 ag	GPR151 confirm	GPR119 ag
COc1ccc(/C=C2\SC(=S)N(CCC(=O)NCCO)C2=O)cc1	-19	25	0	5.1*	0	1
CCNC(=S)NCCNc1nc2ccc(OC)cc2cc1C#N	-10	-4	0	0	nt	nt
c1ccc(CNc2nc(N3CCOCC3)nc3ccccc23)cc1	-23	-19	0	0	nt	nt
CC1(C)C(c2cccs2)=[N+]([O-])C2(CCCCCC2=O)N1O (stereo not drawn)	4	8	0	1	nt	nt
O=C(COc1ccc(Cl)cc1)Nc1ccc(NC(=O)c2ccco2)cc1	-4	2	0	1	nt	nt
CCCN(Cc1cccs1)C(=O)NCc1ccccc1	-5	5	0	8.1*	0	-12
CC(C)(C)c1nnc(N/N=C/c2ccc(O)cc2)[nH]c1=O	14	3	0	2	nt	nt
CC(C)NC(=O)CSc1nnc(Cc2ccccc2)n1C	-52	-2	0	0	nt	nt
O=C(NCCOc1ccccc1)c1cnc(N2CCN(Cc3ccc4c(c3)OCO4)CC2)s1	0	10	0	0	nt	nt
COc1cccc2ccc(CN3CCN(C4CCN(C(C)C)CC4)C(CCO)C3)nc12 (stereo not drawn)	-3	-2	0	9.0*	-1	-2
C[C@@H]1NC(=O)[C@@H]2C[C@H](NC(=O)c3ccc(F)cc3)CN2C1=O	-22	5	1	-1	nt	nt
Cc1cc(N/N=C/c2cccc([N+](=O)[O-])c2)nc(-c2ccccc2)n1	-1	-8	0	5.0*	0	7
Cc1ccc(S(=O)(=O)N/N=C2\CC3(O)CCC2(c2ccccc2)CC3)cc1	10	-6	0	0	nt	nt
N#C/C(=C(/O)c1ccc(I)cc1)c1nc2ccccc2s1	-51	2	0	-4	nt	nt
CN(C)C(NC(=O)Cc1ccccc1)C(Cl)(Cl)Cl (stereo not drawn)	-3	27	0	6.0*	-1	-8
COC(=O)c1ccccc1NC(=O)Nc1nnc(N2CC(C)CC(C)C2)s1 (stereo not drawn)	3	11	0	6.6*	-1	-7
Cc1cc(C)c(NC(=O)C(C)Sc2nnc(-c3cccc(Br)c3)n2-c2ccccc2)c(C)c1 (stereo not drawn)	5	8	0	2	nt	nt
COc1cc(C)nc(N2CCC(C(N)=O)CC2)n1	0	-7	0	5.2*	0	0
O=C(O)c1ccc(NC(=O)c2cccc(S(=O)(=O)Nc3cccc(F)c3)c2)cc1	0	-3	0	8.7*	0	4
COc1ccccc1-n1c(=S)sc2c(=O)n(-c3ccccc3)c(SCc3cccc([N+](=O)[O-])c3)nc21	0	12	0	-1	nt	nt
O=C(NCc1ccccc1Cl)c1c(O)c2ccccc2[nH]c1=O	2	4	0	5.0*	1	-1
C=CCN(c1ccc(C(=O)Nc2ccc(Cl)cc2)cc1)S(C)(=O)=O	11	10	0	9.2*	3	16
Cc1cc(CN(C)C(=O)CC2(c3cccc(F)c3)CC(=O)N(Cc3cccnc3)C2=O)n[nH]1 (stereo not drawn)	0	13	0	12*	0	7
CCCCCCCCCCCCCC/C(C(=O)O)=C(\C)C(=O)O	6	15	0	9.5*	2	-4
COc1ccc(/C=N/NC(=O)CCC(=O)Nc2ccc(Cl)cc2C)cc1	3	12	0	5.3*	0	-1
Cc1nc(NC(=O)/C=C/c2ccccc2)sc1C(=O)Nc1cccnc1	12	-7	0	9.1*	0	-5
COc1ccc(OCC(=O)N2CCN(C(=O)c3ccccc3)CC2)cc1	-3	9	0	8.4*	0	10
OCC1(Cc2cccc(Cl)c2)CCCN(Cc2ccccn2)C1 (stereo not drawn)	-1	1	0	-1	nt	nt
